The source of these data is PubChem BioAssay (NCATS).

Activity calls are given as the source filed them. Where a call stands in place of a potency, no number is given. The call rests on the fitted dose curve; in most records, active means well fitted curve in the direction sought with a large enough effect; inconclusive means small, poorly fitted or top-dose-only effect, or another doubt; inactive means no such curve, though single readings can be large or run the other way.
Potency means the concentration at half of the fitted maximal effect.

This assay deals with Hexokinase-4 (Homo sapiens) + Glucokinase regulatory protein (Homo sapiens) (UniProt P35557+Q14397). Description: qHTS assay for inhibitors of recombinant human GCK-GKRP interaction: HTRF assay (AID 743207). The conditions noted are these: recombinant GCK-GKRP HTRF binding, 60 min, with sorbitol-6-phosphate; series mostly up to 57.5 µM. An excerpt: Glucokinase (GCK) is a glucose sensor in hepatocytes and pancreatic beta-cells. Hepatic GCK is regulated by glucokinase regulatory protein (GKRP), which is predominantly localized to the liver. GKRP binds to GCK inhibiting its activity in the fasting state while in the presence of glucose the GKRP is displaced. There is an additional layer of regulation by fructose 1-phosphate and fructose 6-phosphate, which inhibit and enhance the GCK-GKRP interaction, respectively. GCK plays a role in glucose homeostasis and there is an interest in the development of strategies to activate GCK to lower blood glucose levels in type 2 diabetes. To date the majority of effort has focused on direct activation of GCK and the assays developed herein look to activate GCK by inhibiting its binding to GKRP. A compound that inhibits the interaction of GCK with GKRP could be important for the treatment of diabetes and can also be used as a tool compound to further elucidate GCK-GKRP biology. To that end, we have developed an HTS biochemical assay using HTRF technology for to interrogate the GCK-GKRP interaction. This assay was screened against a small compound library to look for modulators of activity.
Hexokinase-4 (Homo sapiens) + Glucokinase regulatory protein (Homo sapiens), sequence (P35557 whole entry, looked up): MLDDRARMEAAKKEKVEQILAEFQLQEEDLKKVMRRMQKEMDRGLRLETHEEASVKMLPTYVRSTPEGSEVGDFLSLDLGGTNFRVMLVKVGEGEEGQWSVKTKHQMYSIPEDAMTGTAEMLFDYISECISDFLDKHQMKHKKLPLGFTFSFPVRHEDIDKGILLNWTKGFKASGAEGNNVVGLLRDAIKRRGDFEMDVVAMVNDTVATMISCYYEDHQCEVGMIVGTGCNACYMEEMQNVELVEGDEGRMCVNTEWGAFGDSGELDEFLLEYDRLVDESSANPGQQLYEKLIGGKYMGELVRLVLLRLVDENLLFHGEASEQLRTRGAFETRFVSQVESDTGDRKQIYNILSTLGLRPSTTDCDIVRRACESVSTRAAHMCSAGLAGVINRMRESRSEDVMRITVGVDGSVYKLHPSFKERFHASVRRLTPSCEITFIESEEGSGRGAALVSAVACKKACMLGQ
Hexokinase-4 (Homo sapiens) + Glucokinase regulatory protein (Homo sapiens), sequence (Q14397 whole entry, looked up): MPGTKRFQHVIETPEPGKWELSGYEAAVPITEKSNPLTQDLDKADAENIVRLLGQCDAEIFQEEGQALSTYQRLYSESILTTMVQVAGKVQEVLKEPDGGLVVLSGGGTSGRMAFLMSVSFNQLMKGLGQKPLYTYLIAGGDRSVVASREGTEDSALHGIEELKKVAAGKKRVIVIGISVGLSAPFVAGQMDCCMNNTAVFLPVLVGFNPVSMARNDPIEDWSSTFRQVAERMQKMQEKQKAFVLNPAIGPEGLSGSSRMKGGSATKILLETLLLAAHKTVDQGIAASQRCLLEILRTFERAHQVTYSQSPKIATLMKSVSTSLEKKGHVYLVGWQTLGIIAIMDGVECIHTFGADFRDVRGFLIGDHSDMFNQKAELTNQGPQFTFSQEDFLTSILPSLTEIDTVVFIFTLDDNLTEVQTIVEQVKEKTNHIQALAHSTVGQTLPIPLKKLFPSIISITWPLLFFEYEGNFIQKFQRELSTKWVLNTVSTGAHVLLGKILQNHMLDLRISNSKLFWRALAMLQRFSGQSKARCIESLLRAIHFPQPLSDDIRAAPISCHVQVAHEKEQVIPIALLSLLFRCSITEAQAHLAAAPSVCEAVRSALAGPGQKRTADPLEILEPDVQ
3 uL of 5 nM GST-GCK and 5 nM FLAG-GKRP proteins with 2 uM S6P (columns 1-2, 4-48; Millipore, Billerica, MA) are dispensed into Greiner, white solid-bottom 1536-well assay plates; columns 3 receive buffer without GCK as a control for maximum inhibition. Buffer contains 2 mM MgCl2, 25 mM KCl, 25 mM Hepes, 1 mM DTT, 0.1% Tween 20 and 0.025% BSA and the pH was adjusted to 7.1. Compounds (23 nL) are then transferred via Kalypsys pin tool equipped with 1536-pin array (10 nL slotted pins, V&P Scientific, San Diego, CA). The library compounds are in columns 5-48 and columns 1-4 serve as controls with DMSO in columns 1 and 3 and 26 mM 1:1.5 fold serial of gluckokinase activator (GKA-EMD) in column 2 and 26 mM of the glucokinase activator (GKA-EMD) in column 4. Following addition of compound, 1 uL of detection antibodies (anti-Flag XL 665 and anti-GST K in reconstitution buffer from Cisbio, Bedford, MA; 0.7 ng/well and 0.0945 ng/well, respectively) is added, and the mixture is allowed to equilibrate for 60 minutes at room temperature. Data are normalized to DMSO-treated control columns with (maximum signal) and without (minimum signal) enzyme. Plates were read on an Envision plate reader (PerkinElmer, Shelton, CT, USA) with excitation at 320 nm and dual-wavelength detection at the Fret donor wavelength (615 nm) and the FRET acceptor wavelength (665 nm).
For `COc1ccccc1N1CCN(CCN(C(=O)c2ccc(I)cc2)c2ccccn2)CC1`, the Potency entry is “inactive”.
With `C[N+]1(C)CCC(OC(=O)C(c2ccccc2)c2ccccc2)CC1` the entry was “inactive”; with `CN(C)c1ccc(/C=C2\C(=O)Nc3ccccc32)cc1`, “inactive”.
In the case of `CC1(C)CCC=[N+]1[O-]`, the Potency entry is “inactive”.
Consider `Nc1ncnc2c1ncn2[C@@H]1O[C@H](COP(=O)(O)CP(=O)(O)OP(=O)(O)O)[C@@H](O)[C@H]1O`, for which the Potency result is “inactive”.
As to `COc1cc(SC)ccc1C(=O)N1CCC(Cc2ccccc2)CC1`, the Potency entry was “inactive”.
Take `CCC1C(=O)OCC1Cc1cncn1C` (stereo not given): the Potency result was “inactive”.
For the compound `CC(N)C(=O)OC(C)(C)Cc1ccc(Cl)cc1` (stereo not given), the Potency result was “inactive”.
For `OCC1O[C@H]([S-])[C@H](O)[C@@H](O)[C@@H]1O.[Au+]` (stereo not given in full), the Potency was 15.8 µM (active).
Under `CN(C)c1nc(N)c(C(=O)N=C(N)N)nc1Cl` stands “inactive”; under `CCCN(CC1CC1)c1nc(C)nc(Nc2c(Cl)cc(Cl)cc2Cl)c1Cl`, “inactive”; under `O=C(O)CC1CC(c2ccccc2)=NO1` (stereo not given), “inactive”.
With `N=C(N)SCCc1ccc(CCSC(=N)N)cc1` the entry was “inactive”; with `CCCCCCCCCCCCCCCCCC(=O)OC(CC(=O)O)C[N+](C)(C)C` (stereo not given), “inactive”; with `COC1=C(OC)C(=O)c2ccccc2C1=O`, “inactive”.
With `Cc1cc(NC(=O)Nc2ccc3c(ccn3C)c2)sn1` the entry was “inactive”; with `CN1C2CCC1CC(OC(=O)C(O)c1ccccc1)C2` (stereo not given), “inactive”; with `CSc1nc(N)c2ncn([C@@H]3O[C@H](COP(=O)(O)OP(=O)(O)OP(=O)(O)O)[C@@H](O)[C@H]3O)c2n1`, “inactive”.
For `Cc1cc2c(cc1Cl)N(C(=O)Nc1ccc(Oc3cccnc3C)nc1)CC2`, the Potency entry was “inactive”.
Under `CCCCCC(O)c1cccc(OCc2ccc3ccccc3n2)c1` (stereo not given) stands “inactive”; under `CCCCN1CCC(n2c(=O)[nH]c3ccccc32)CC1`, “inactive”.
For the compound `C=C[C@@H]1CN2CC[C@@H]1C[C@H]2[C@H](O)c1ccnc2ccc(OC)cc12`, the Potency entry was “inactive”.
Under `Nc1ncnc2c1ncn2[C@@H]1O[C@H](COP(=O)(O)OP(=O)(O)OP(=O)(O)OP(=O)(O)OC[C@@H]2O[C@H](n3cnc4c(N)ncnc43)[C@@H](O)[C@H]2O)[C@@H](O)[C@H]1O` stands “inactive”.
With `CO/S(=N\S(=O)(=O)c1ccc(Cl)cc1)c1ccc([N+](=O)[O-])cc1` (stereo not given) the entry was “inactive”; with `C[N+](C)(C)CC(=O)[O-]`, “inactive”.
Under `CCCCC/C=C\CC(O)/C=C/c1cccc(CC(O)CCCCO)n1` (stereo not given) stands “inactive”.
As to `O=C(O)[C@@H]1C[C@H](C(=O)O)N1`, the Potency result is “inactive”.
For `Cc1nc2sccn2c(=O)c1CCN1CCC(=C(c2ccccc2)c2ccc(F)cc2)CC1`, the Potency entry was “inactive”.
`O=S(=O)(c1cccc2c(I)cccc12)N1CCCNCC1`: the Potency entry is “inactive”.
Take `O=C(O)/C=C/C(O)c1ccc(Cl)cc1` (stereo not given): the Potency result is “inactive”.
Consider `C[N+]1(C)C2CC(OC(=O)[C@H](CO)c3ccccc3)CC1C1OC12` (stereo not given in full), for which the Potency result is “inactive”.
Consider `COC(=O)c1c(C)[nH]c(C)c1C(=O)c1ccccc1Cc1ccccc1`, for which the Potency entry was “inactive”.
With `Oc1cc2c(cc1O)CN(C(=S)NCCc1ccc(Cl)cc1)CCC2` the entry was “inactive”; with `N#C/C(=C\c1ccc(O)c(O)c1)C(=O)NCc1ccccc1`, “inactive”.
With `CN1CC(=O)N/C1=N/C(=O)Nc1cccc(Cl)c1` the entry was “inactive”.
As for `COc1cc2nc(N3CCN(C(=O)OCc4ccccc4)C(C(=O)NC(C)(C)C)C3)nc(N)c2cc1OC` (stereo not given), the Potency result is “inactive”.
With `C[N+](C)(CCCCCC[N+](C)(C)CCCN1C(=O)c2cccc3cccc(c23)C1=O)CCCN1C(=O)c2cccc3cccc(c23)C1=O` the entry was “inactive”; with `Brc1c(Br)c(Br)c2n[nH]nc2c1Br`, “inactive”.
Under `CNC(=O)[C@H]1O[C@@H](n2cnc3c(NCc4cccc(I)c4)ncnc32)[C@H](O)[C@@H]1O` stands “inactive”; under `Cc1ccccc1CNc1ncnc2c1ncn2C1OC(CO)C(O)C1O` (stereo not given), “inactive”.
